# About 4,300 (8.3%) of roughly 52,000 compounds were called active. This excerpt belongs to a sample that is enriched for actives. Unmarked numbers belong to inactive results. Cut-off read from the data, not from the text of the source: active = survival mostly below about 52% (no sharp cut-off); inactive = mostly above about 56%.
# Tested on: DeltatarO mutant
# Assay: S. aureus survival, RN4220 and DeltatarO strains – OD600, teichoic acid synthesis inhibitors, primary screen (AID 463173)
# Settings: S. aureus RN4220 wild type/DeltatarO growth, OD600, 18 h, hits give low values, screened at 18.75 µg/mL (by protocol)
row,SMILES,survival
1,COc1ccc(N2CCN(C(=O)c3ccc4c(c3)N(Cc3cc(C)ccc3C)C(=O)c3ccccc3S4=O)CC2)cc1 (configuration not stated),85%
2,Cn1c(=O)c2c(nc(SCC(=O)Nc3ccc(F)c(F)c3)n2Cc2ccccc2F)n(C)c1=O,111%
3,COc1ccccc1C(=O)Nc1nc2n(n1)C(c1ccc(F)cc1)C=C(c1ccc(Cl)cc1)N2 (configuration not stated),49%
4,COc1ccc(-c2cc(C(F)(F)F)n3nc(C(=O)NCC45CC6CC(CC(C6)C4)C5)cc3n2)cc1,29% (active)
5,CCOc1ccc(N2CC(NC(=O)Cc3cccs3)CC2=O)cc1 (configuration not stated),73%
6,COc1cc(OC)c(NC(c2nnc(-c3ccccc3)o2)c2ccc(F)cc2Cl)cc1Cl (configuration not stated),61%
7,CCOC(=O)c1ccc(NC(=O)Cc2noc3ccc(C)cc23)cc1,45% (active)
8,O=C(Cn1c(=O)nc(-c2ccccc2)c2ccccc21)Nc1cccc(C(F)(F)F)c1,104%
9,CCCCSc1ncc(C(=O)OCC)c(N)n1,78% (active)
10,CCn1c(=O)n(CC)c2cc(N3CCCC3)c(NC(=O)Nc3cc(C)cc(C)c3)cc21,91%
11,CCc1ccc(CNC(=O)c2cc3c(=O)n(Cc4cccs4)ccc3nc2C)cc1,32% (active)
12,O=C(CS(=O)(=O)c1cccc2nsnc12)Nc1ccccc1Cl,71%
13,CCOc1ccccc1CNC(=O)c1cccn1-c1nnc(N2CCCC2)s1,102%
14,COc1ccc(C)cc1NC(=O)c1c(C(=O)Nc2cccc(C)c2C)sc2nc(C)cc(=O)n12,61% (active)
15,CCS(=O)(=O)N1CCc2cc(C(=O)NCc3ccc(Cl)cc3)ccc21,92%
16,CNC(=O)C1CCC(Cn2c(=O)c3sccc3n(CC(=O)Nc3ccc(C)cc3C)c2=O)CC1 (configuration not stated),87%
17,Cc1oc(-c2cccc(Cl)c2)nc1CN1CCC(C(=O)NCCc2ccc(Cl)cc2)CC1,87%
18,CN(C)c1ccc(C2C=C(c3ccccc3)Nc3nnnn32)cc1 (configuration not stated),52%
19,CCc1cccc(NC(=O)Cn2nc3c4cc(F)ccc4n(Cc4cccc(C)c4)cc-3c2=O)c1,84%
20,Cc1cccc(NC(=O)N2CCc3c(sc4c3CCCC4)C2c2ccc(F)cc2)c1 (configuration not stated),37% (active)
21,COCCn1c(C)cc(O)c(C(c2cccc(F)c2)N2CCN(c3ccccc3)CC2)c1=O (configuration not stated),93%
22,COc1ccc(CN(Cc2ccco2)c2cnc(S(C)(=O)=O)nc2C(=O)Nc2ccc(F)cc2)cc1,49%
23,CC(C)Oc1ccc(CNC(=O)c2ccc(NC(=O)N3CCSc4ncccc43)cc2)cc1,6% (active)

row,SMILES,survival
1,CCOC(=O)c1cc2c(=O)n3ccccc3nc2n(Cc2ccco2)c1=NC(=O)c1ccc(C(C)(C)C)cc1,36% (active)
2,O=C(CC1CCCCC1)Nc1ccccn1,73%
3,CCOC(=O)c1cnc2ccc(C)cc2c1Nc1ccc(N(CC)CC)cc1,-5% (active)
4,CCc1ccccc1-n1nnc(-c2nsc(NC(=O)c3ccc(C)c(C)c3)n2)c1C,130%
5,Cc1ccc(Cc2cn3cc(-c4ccccc4)nc3s2)cc1,66%
6,CCOc1cccc(C(=O)Nc2c(C(=O)c3ccc(OC)cc3)oc3ccccc23)c1,28% (active)
7,O=C(c1ccc(Cl)cc1)N1CCN(CCc2ccncc2)CC1,103%
8,Cc1ccccc1-n1nc(CO)c(C(=O)NCCc2ccccc2)n1,86%
9,CCNc1cc(N2CCN(C3CCCCC3)CC2)c2noc3c2c1C(=O)c1ccccc1-3,73%
10,Cc1cccc(CC(=O)Nc2ccc3nc(N4CCC(C)CC4)cc(C)c3c2)c1,4% (active)
11,Cc1ccc(CNc2nc(-c3ccco3)nn2S(C)(=O)=O)cc1,113%
12,COCCn1c(SCC(=O)c2c[nH]c3ccccc23)nc2cc(C(=O)NCC(C)C)ccc2c1=O,100%
13,CCC(=O)N1CCc2cc(Br)cc(S(=O)(=O)CCC(=O)N3CCN(c4ccccc4F)CC3)c21,80%
14,CCc1ccccc1-n1nnc(-c2nc(-c3ccccc3F)no2)c1C,102%
15,Cc1ccc(-n2ncc(C(=O)NCc3ccco3)c2C2CCN(C(=O)OC(C)(C)C)CC2)cc1,94%
16,CCc1ccc(CNC(=O)c2c(C)oc3ncn(CC(C)C)c(=O)c23)cc1,88%
17,O=S(=O)(NCC(c1ccco1)N1CCOCC1)c1ccc(Cl)cc1 (configuration not stated),86%
18,COC(=O)c1ccc(NC(=O)CCc2c(C)nn(-c3ccc(N4CCOCC4)nn3)c2C)cc1,78%
19,COc1ccc(-c2c3c(=O)n(C)c(=O)n(C)c3c3c(-c4ccc(C)cc4)nc4ccccc4n23)cc1,82%
20,Cn1c(=O)c2c(-c3ccccc3Cl)n(Cc3ccc(Cl)cc3)cc2n(C)c1=O,60%
21,COc1ccccc1N1CCN(C(=O)c2cc3c(=O)n(C)c4ccccc4c3s2)CC1,73%
22,Fc1ccc(-n2ncc3c(Nc4cccc(Cl)c4)ncnc32)cc1,67%
23,CCc1ccccc1NC(=O)C1CCN(c2cnccn2)CC1,43%

row,SMILES,survival
1,CCOc1ccccc1-c1nnc(SCc2ccc(Cl)cc2)o1,-1% (active)
2,Cc1cc(F)ccc1S(=O)(=O)Nc1cc2c(C(=O)O)c(C)oc2c2ccccc12,39% (active)
3,Cc1ccc2c(c1)NC(=O)C(CC(=O)Nc1ccccc1Cl)O2 (configuration not stated),77%
4,Cc1ccc2oc(-c3cccc(NC(=O)Cc4ccc(Cl)cc4)c3)nc2c1,72%
5,Cc1ccc(C(=O)Nc2ccc3nc(N4CCCCC4)cc(C)c3c2)cc1F,55%
6,O=C(NCc1ccc(F)cc1)C1CCCCN1S(=O)(=O)c1ccc(F)cc1 (configuration not stated),32% (active)
7,Cc1ccc(C)c(NC(=O)CN2C(=O)CSc3nc(C)cc(C)c32)c1,103%
8,Cn1c(=O)n(C)c2cc(NS(=O)(=O)c3ccc(F)cc3)c(NCc3ccccc3)cc21,68%
9,CC(=O)c1ccc(NC(=O)C2CCCN(S(=O)(=O)c3ccc4c(c3)CCCN4C(C)=O)C2)cc1 (configuration not stated),93%
10,COc1ccc(NC(=O)c2ccco2)cc1NC(=O)COc1cc(C)ccc1C(C)C,63%
11,CCC(Sc1nccn1C)C(=O)Nc1cc(C)on1 (configuration not stated),90%
12,COc1cc(CSc2ncc(CO)n2Cc2ccc(C)cc2)cc(OC)c1,92%
13,CCOC(=O)c1ccc(N2C(=O)c3n[nH]c(-c4ccco4)c3C2c2cccc(F)c2)cc1 (configuration not stated),12% (active)
14,COC(=O)c1ccccc1NC(=O)N(Cc1ccc(C)cc1)Cc1cccn1-c1nnc(N2CCCC2=O)s1,123%
15,O=C(Nc1nnc(S(=O)(=O)N2CCCCCC2)s1)c1ccccc1Br,43% (active)
16,Cc1cc2oc(C(=O)Nc3sc4c(c3C(=O)NCc3ccco3)CCC4)cc(=O)c2cc1C,38% (active)
17,Cc1ccc(C(=O)CC2(O)C(=O)N(Cc3ccccc3)c3ccccc32)c(C)c1 (configuration not stated),41% (active)
18,COc1cc(C(=O)Nc2cc(C)ccc2OCc2cc(=O)n3c(C)csc3n2)cc(OC)c1OC,58%
19,Cc1ccc(-n2c(=O)c3oc4ccccc4c3n(CC(=O)Nc3ccccc3)c2=O)cc1C,54%
20,COc1ccc(NC(=O)N2CCc3c(sc4c3CCCC4)C2c2ccc(F)cc2)cc1 (configuration not stated),101%
21,CCOC(=O)c1noc2ncnc(Nc3cccc(C(F)(F)F)c3)c12,92%
22,Cn1c(SCC(N)=O)nc2c([nH]c3ccccc32)c1=O,88%
23,CC(=O)Nc1n[nH]c(-c2ccc(C)cc2)c1C,94%

row,SMILES,survival
1,O=C(CC(c1ccccc1)c1ccccc1)N1CCN(Cc2ccc3c(c2)OCO3)CC1,67%
2,CCc1nn2c(=O)cc(COc3ccc(/C=C(\C#N)C(=O)Nc4ccc(F)cc4)cc3OC)nc2s1,106%
3,CCN(CC)c1ccc(C(=O)Nc2ccc3nc(N(CC)CC)cc(C)c3c2)cc1,52%
4,O=C(CSc1n[nH]c(-c2ccccc2Cl)n1)NCCc1ccccc1,87%
5,CCOc1ccccc1CNC(=O)Cn1nc(N2CCN(c3ccccc3)CC2)ccc1=O,84%
6,COCCCNC(=O)c1ccc2c(c1)NC(=O)C(C(C)C)N2 (configuration not stated),57%
7,CCN(CC)CCCNC(=O)CN1C(=O)COc2ccc(S(=O)(=O)N3CCC(C)CC3)cc21,101%
8,Cc1cccn2c(=O)cc(COc3cccc(NC(=O)c4ccccc4F)c3)nc12,-5% (active)
9,CCC(C)NC(=O)c1ccc2nc(Cc3ccc(OC)cc3)oc2c1 (configuration not stated),76%
10,COc1ccc2[nH]c(=O)c(CN(Cc3cccs3)S(=O)(=O)c3cccc4nsnc34)cc2c1,113%
11,Cc1ccc(Cl)cc1-n1ncc2c(NCCC3=CCCCC3)ncnc21,91%
12,CC(=O)Nc1cc(OC(C)=O)c2nonc2c1OC(C)=O,29% (active)
13,CCCCN(CCCC)CCCNC(=O)c1ccc2nc(N3CCCCC3)sc2c1,102%
14,COc1ccc2c(CNCc3cccs3)c(C(=O)O)n(Cc3cccc(F)c3)c2c1,72%
15,O=C(COc1ccc2oc3c(c2c1)CCCC3)Nc1ccc(Cl)cc1,85%
16,COc1ccc(N2CCN(c3ncnc4c3cnn4C)CC2)cc1,75%
17,Cc1ccc(-c2c(C(=O)N(C)Cc3ccccc3)oc(=O)c3ccccc23)cc1,24% (active)
18,Cn1nc(C(=O)N2CCN(c3ccccc3)CC2)c2c1-c1ccccc1S(=O)(=O)C2,51%
19,Cc1ccc(CNC(=O)c2nc(SCc3ccccc3C)ncc2Cl)cc1,76%
20,CCN(CC)S(=O)(=O)c1ccc2c(c1)N(CC(=O)Nc1cccc(C)c1C)C(=O)C1CCCN21 (configuration not stated),-2% (active)
21,Cn1c(C(=O)N(Cc2ccccc2)C(C)(C)C)cc2sccc21,109%
22,Clc1ccc(-c2csc(=Nc3ccccc3)n2Cc2ccc3c(c2)OCO3)cc1,95%
23,Cc1ccc(Cl)cc1N1CCN(C(=O)C(C)n2ncn3cccc3c2=O)CC1 (configuration not stated),66%

# Source: PubChem BioAssay AID463173 (ICCB-Longwood Screening Facility, Harvard Medical School, 2010)
